The full list was thinned out, with hits kept by preference.
Pf Dd2 growth: Plasmodium falciparum Dd2 growth inhibition; P. falciparum Dd2 growth, SYBR Green, 72 h; Potency, µM (top dose mostly 28.9 µM), inactives show at the top dose activity, negative = inhibition, actives largely listed as inhibitors; 120,000 tested, 4.3% active; AID 1347417; active = well fitted inhibition curve with a large enough effect;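 note: plate controls were DMSO vehicle for no effect and reference drug for full effect; nearly all actives have a fitted effect of over 65% in size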
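Infected erythrocytes (Dd2, 0.3% parasitemia, 2.5% hematocrit final) are added to compound in RPMI-1640/Albumax II medium, grown 72 h at 37C in low oxygen, then lysed with saponin/Triton-X containing SYBR Green and read by fluorescence.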
Numbers without * were called inactive; i = inactive; [ ] = another dose, or the depositor's remark. Potency is the fitted concentration of half-maximal effect.

SMILES	Pf Dd2 growth
O=C1COCCN1c1cc(-c2cccc(F)c2)cn2cncc12	10.4%[44.1 µM]
CC(C)(C)C(=O)N1CCC2(CCCN(Cc3cccc(F)c3F)C2=O)C1 (configuration not stated)	2.9%
CC(C)(C)C(=O)N1CCc2nc(-c3ccccc3)nc(-c3ccc(Cl)cc3)c2C1	5.01µM*
O=C(C1CCCN1)N1CCN(Cc2ccc(=O)n(CC3CC3)c2)CC1 (configuration not stated)	-20.6%
CC(=O)Nc1ccc(NC(=O)c2ccc3c(c2)N(Cc2cccc(Cl)c2)C(=O)c2ccccc2S3(=O)=O)cc1	-24.8%
COc1ccc([C@@H](NC(=O)CN2CCc3ccccc3C2)C2CC(O)C2)cn1 (some centres not stated)	i
Cc1cccc(CN2CCc3nc(N4CCN(c5ccccn5)CC4)ncc3C2)c1	i
CCOC(=O)C1CCN(c2c(C(=O)c3ccc(OCC)cc3)cnc3ccc(OC)cc23)CC1	10µM*
CCOCCn1c(=O)n(Cc2ncccn2)c2cc(C(=O)O)cnc21	-24.1%
c1ccc(C2=NOC3(CCN(Cc4cccc5ccccc45)CC3)C2)cc1	-20.7%
CN1CCC(Oc2nccnc2N2CCOCC2)C1 (configuration not stated)	24.6%
COCCN1C(=O)[C@H]2CN(Cc3ccccc3)C[C@H]2C1=O	98.7%
CC1(C)NC(=O)N(CC(=O)NC2CC(c3cc(=O)[nH]c(N)n3)C2)C1=O (configuration not stated)	-2.9%
O=C1NC(=NC2CCCCC2)C2(CCN([S+](=O)([O-])c3cccc(C(F)(F)F)c3)CC2)N1c1cccnc1	-18.2%
O=C1CC(c2ccccc2)N(C(=O)CNS(=O)(=O)c2cccnc2)CCCCCCN1 (configuration not stated)	i
CCc1noc(-c2cn(C3CCN(C(=O)c4ccc(C)cc4)CC3)nn2)n1	i
CCN1CCN(CCCNC(=O)CCC[C@H]2NC[C@@H]3C[C@H]2CN(Cc2ccccc2)C3)CC1	11.4%
O=C(NCC1(O)CCCN(C(=O)c2cccs2)CC1)N1CCOCC1 (configuration not stated)	3.4%
CCOc1ccc(CN2C(=O)c3ccccc3Sc3ccc(C(=O)NCc4ccc(C)cc4)cc32)cc1	12.6µM*
Cc1nc(CCC(=O)NCc2cc(Cl)cc3c(C)c(-c4ccccc4)[nH]c23)n[nH]1	-4.9%
Cc1ncc2c(c1CNC(=O)c1cc(F)cc(Cl)c1)CCNC2	-16.4%
Fc1ccccc1-c1cc2c(cn1)CN(Cc1ccncc1)CCN2	i
O=C(c1cccc(Cl)c1)N1CCc2nc(C3CC3)nc(-c3ccc(O)cc3)c2CC1	5.01µM*
CCOc1ccc(-n2c(C)nc3cc(C(=O)NCCC4=CCCCC4)ccc32)cc1	-7.4%
CC(C)c1ccc(C2c3c(oc4ccc(Cl)cc4c3=O)C(=O)N2CCCN2CCOCC2)cc1 (configuration not stated)	6.31µM*
SMILES	Pf Dd2 growth
Cc1cccc(CNC(=O)c2oc3c(c2C)-c2nn(Cc4cccc(Cl)c4)cc2CC3)c1	-5.3%
Fc1ccccc1-c1nnc([C@H]2CCN(Cc3ccccc3)C2)o1	i
CSc1cccc(NC(=O)O[C@@H]2CC[C@]3(C)C(CC[C@@H](O)[C@H]3CC(=O)N3CCCC3)[C@]2(C)CO)c1 (some centres not stated)	5.01µM*
COCCN1Cc2ccc(Nc3ccc(OC)cc3)nc2C(C)(C(=O)NC(C)C)C1 (configuration not stated)	12.6µM*
CN1CCCC1CCNc1nccc(-c2cnn(-c3ccc(F)cc3)c2)n1 (configuration not stated)	8.91µM*
COc1ccc(-c2nc(CN3C(=O)CN=C(c4ccccc4Cl)c4cc(Cl)ccc43)c(C)o2)cc1OC	12.6µM*
O=C1C(OCC2CC2)C2(CCCCC2)N1C1CCN(Cc2ccncc2F)CC1 (configuration not stated)	i
CCCCOC(=O)C1=CN(Cc2ccccc2)S(=O)(=O)N=C1C	-4.6%
O=C(N1CCC(c2nc(C3CCOCC3)no2)C1)C1(c2ccccc2)CC1 (configuration not stated)	9.2%
COc1ccc(Nc2cnc3ccc(-c4ccc(F)cc4)nn23)cc1OC	2.82µM*
CC(=O)N1CCCC1c1nc(C2CN(C(=O)c3ccsc3)C2)no1 (configuration not stated)	-18.8%
Cc1ccc(CN(C)Cc2ccc(F)cc2)cc1	9.7%[44.1 µM]
COc1ccc(-c2noc(-c3ccc(N4CCCOCC4)nc3)n2)cc1	i
CC1(CCCCc2ccccc2)COc2ccc(C(=O)NCc3ccncc3)cc2N1 (configuration not stated)	i
O=C(NCc1cnccn1)c1ccc(-c2ncc3cnc(C4=CCOCC4)cn23)cc1	i
COC[C@@H]1CN(C(=O)COc2ccc(Cl)cc2)C[C@H]1C(N)=O	-1.0%
CCOC(=O)c1sc2ccccc2c1S(=O)(=O)Nc1cc(OC)ccc1OC	52.5%
COc1ccccc1NC(=O)CC(c1cc(OC)c(OC)c(OC)c1)N1Cc2ccccc2C1=O (configuration not stated)	i
C=CCN1CCN(C(=O)CCc2nc(C3CCCN3C(=O)NCC)no2)CC1 (configuration not stated)	-0.7%
Cc1ccc(OCc2ccc(-c3nc(C#N)c(N4CCN(c5cccc(Cl)c5)CC4)o3)o2)cc1	-7.8%
CC(=O)N1CCN(C(=O)C[C@@H]2CCNC[C@@H]2Cc2cc(CN3CCOCC3)on2)CC1	20.9%[44.1 µM]
O=C(CCc1ccccc1)N1CCC2(CC1)N=C(c1cccc(Br)c1)NO2	-19.6%
COc1ccccc1CN1C(=O)O[C@@H]2CN(C(=O)NC3CCCCC3)C[C@@H]21	-2.5%
CCCCN(CC)CCCNC(=O)c1cc2c(=O)oc3ccc(C)cc3c2s1	10.2%
